Most compounds without a hit are left out; they make up all but 1.8% or so of the library.
VLA-4 inh – inhibition in a human VLA-4 binding assay | 330,000 compounds, 0.2% hits | inhibition, % (about 7 µM as worked out from the volumes in the protocol) | P13612 | VLA-4 expressing cells, ligand binding flow cytometry
PKD1 inh – PKD1 (human) kinase inhibition; PKD1 kinase fluorescence polarization assay; inhibition, % (test concentration not listed); 200,000 compounds, 0.056% hits; AID 797
Target sequence (Q15139 whole entry, looked up): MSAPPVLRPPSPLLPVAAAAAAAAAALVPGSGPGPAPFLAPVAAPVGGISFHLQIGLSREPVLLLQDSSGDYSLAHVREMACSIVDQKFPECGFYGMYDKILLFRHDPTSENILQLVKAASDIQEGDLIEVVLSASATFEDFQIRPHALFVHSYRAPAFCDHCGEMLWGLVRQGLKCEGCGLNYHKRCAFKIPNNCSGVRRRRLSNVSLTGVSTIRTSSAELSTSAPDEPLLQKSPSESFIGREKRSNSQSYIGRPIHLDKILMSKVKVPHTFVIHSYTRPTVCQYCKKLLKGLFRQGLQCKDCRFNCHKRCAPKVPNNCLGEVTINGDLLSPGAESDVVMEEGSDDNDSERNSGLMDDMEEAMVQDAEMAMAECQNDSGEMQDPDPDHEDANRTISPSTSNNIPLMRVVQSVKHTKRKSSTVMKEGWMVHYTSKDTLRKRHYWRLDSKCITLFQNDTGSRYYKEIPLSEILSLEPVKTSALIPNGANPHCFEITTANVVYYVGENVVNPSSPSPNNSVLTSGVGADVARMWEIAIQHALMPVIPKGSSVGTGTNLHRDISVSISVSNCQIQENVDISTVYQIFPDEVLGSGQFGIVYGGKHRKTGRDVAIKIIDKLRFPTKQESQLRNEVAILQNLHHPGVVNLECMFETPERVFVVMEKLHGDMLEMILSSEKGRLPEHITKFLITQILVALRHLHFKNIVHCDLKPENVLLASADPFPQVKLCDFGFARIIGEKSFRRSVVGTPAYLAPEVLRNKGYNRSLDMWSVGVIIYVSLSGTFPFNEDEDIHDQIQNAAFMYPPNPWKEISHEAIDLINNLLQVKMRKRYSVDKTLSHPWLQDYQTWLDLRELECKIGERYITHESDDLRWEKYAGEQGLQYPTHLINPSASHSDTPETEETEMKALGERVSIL
GRK2 aptamer HTS – inhibitors of human GRK2 displacing RNA aptamer. P25098. bead flow cytometry, FAM-aptamer displacement from GRK2. inhibition of aptamer binding, % at 10 µM. 330,000 compounds, 0.59% hits;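 active = inhibition of aptamer binding above 40%, roughly 3 SD of noise, on plates passing a quality check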;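 also: median bead fluorescence of bound FAM aptamer so fluorescent compounds give negative values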
LANA-H2A inh – blocks KSHV LANA binding to histone H2A/H2B; Q9QR71; cell-free LANA-H2A/H2B peptide, fluorescence polarization; inhibition, % (test concentration not listed); 320,000 compounds, 0.6% hits; in the data active = inhibition mostly above about 10%, no sharp cut-off; inactive = mostly below about 6.7%
Pemphigus Ab inh – human desmoglein-3 autoantibody binding inhibition; P32926; DSG3-coupled beads, scFv-anti-DSG3-GFP binding, flow cytometry; hits give low values; binding (percent of control), % at 10 µM; 310,000 compounds, 0.48% hits;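 active = binding more than 3 SD below its plate's average and above zero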;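 also: hits lower antibody fragment binding to DSG3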
HDAC3 inh – blocks human histone deacetylase 3; O15379; recombinant HDAC3, fluorogenic peptide/trypsin coupled, fluorescence; inhibition, % at 8.3 µM; 320,000 compounds, 0.15% hits; in the data active = inhibition above about 26%, passing the limit was not always enough
GRK2 inh confirm – human GRK2 inhibition confirmation, cherry pick 1; 2,000 compounds, 4% hits; AID 504451; shares compounds with GRK2 aptamer HTS; aptamer displacement, % at 10 µM; bead-bound GRK2, FAM-aptamer displacement, flow cytometry;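 active = aptamer displacement above 40%, near three times the noise of non-fluorescent compounds, on plates passing quality checks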;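 also: negative values mostly reflect intrinsic compound fluorescence rather than true enhancement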
Aptamer quench 1 – counter-screen for GRK2 aptamer inhibitors: fluorescent aptamer quenchers; shares compounds with GRK2 aptamer HTS; Fluorescent RNA aptamer beads, quenching, flow cytometry; hits give high values; fluorescence change (kMESF span), kMESF (no concentration beside the values); 110 tested, under 10 active;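 active = compounds whose bead fluorescence drops by more than 37 kMESF across the dose range, marking them as dye quenchers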
FAM quench CP1 – quenches fluorescent RNA aptamer, GRK2 hit artifact; shares compounds with GRK2 aptamer HTS; Carboxyfluorescein RNA aptamer on beads, flow cytometry quenching; hits give low values; fluorescence response (% of DMSO), % at 10 µM; 2,000 tested, under 10 active; AID 504580;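 active = compounds that quench the bead-bound fluorescent RNA probe, cutting fluorescence to under half of the solvent control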;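 also: counterscreen run without GRK2 so only probe quenching by compound is measured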
GRK2 confirm 2 – human GRK2 inhibition confirmation, cherry pick 2. shares compounds with GRK2 aptamer HTS. bead-bound GRK2, FAM-aptamer displacement, flow cytometry. inhibition of aptamer binding, % at 10 µM. 360 tested, under 10 active. AID 504782;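 active = inhibition of aptamer binding above 40%, about triple the noise seen with nonglowing compounds, on plates passing quality control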;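 also: negative values mostly come from compounds that fluoresce themselves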
FAM quench SP – quenches fluorescent RNA aptamer, GRK2 hit artifact | AID 588494 | 360 tested, under 10 active | shares compounds with GRK2 aptamer HTS | carboxyfluorescein RNA aptamer beads, flow cytometry quenching; hits give low values | fluorescence response vs DMSO, % at 10 µM;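 active = response vs DMSO under 50%, meaning signal dropped by over half, treated as fluorescence quencher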;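 also: labelled aptamer on streptavidin beads without GRK2 as a quench counter-screen; 100% = bead fluorescence of DMSO wells and lower means quenching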
FAM quench PS1 – aptamer fluorescence quenching in GRK2 powder counter-screen | 35 tested, under 10 active | shares compounds with GRK2 aptamer HTS | Bead-bound FAM RNA aptamer fluorescence quenching, flow cytometry; hits give low values | fluorescence ratio to DMSO, % at 11.1 µM;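 active = compounds that dim the fluorescent label, raw bead signal shifting by over 33 units between lowest and highest dose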
An asterisk follows results filed as active; i = inactive; . = no result shown. Rule as the data show it, unless noted: active = inhibition above about 50%; inactive = the rest.

SMILES	VLA-4 inh	PKD1 inh	GRK2 aptamer HTS	LANA-H2A inh	Pemphigus Ab inh	HDAC3 inh	GRK2 inh confirm	FAM quench CP1	others
CCC(=O)N1CCN(c2ccc(NC(=O)c3ccc(-c4ccccc4)cc3)cc2)CC1	.	-7.3	.	.	.	.	.	.
CNC(=O)c1[nH]cnc1C(=O)Nc1ccc(F)cc1	0.8	.	89.0*	3.1	112.3	1.4	-2.9	141.6	Aptamer quench 1=9.5
O=C(NCc1ccc(F)cc1)c1ccncc1	1.1	.	1.0	-4.7	135.0	4.2	.	.
Cc1ccc(Cn2c(Cc3ccccc3)nc3ccccc32)cc1	-3.1	1.7	96.0*	0.8	100.0	7.0	1.0	94.7
Cc1nn(Cc2c(F)c(F)c(F)c(F)c2F)c(C)c1NC(=O)c1ccc(COc2ccccc2Cl)o1	-3.1	0.8	2.0	-1.4	97.3	15.8	2.0	99.5
COCCOC(=O)c1ccc(NC(=O)COc2ccc([N+](=O)[O-])cc2)cc1	3.5	3.8	2.0	-1.9	96.7	2.1	.	.
CC(=O)Cn1c(=O)oc2ccccc21	-7.9	.	0.0	-8.7	104.0	1.4	.	.
CCOC(=O)c1cccc(NC(=O)c2ccc(-n3cnnn3)cc2)c1	-11.6	.	24.0	5.7	117.8	7.2	-0.5	103.7
Cc1ccc(CCNC(=O)CCS(=O)(=O)c2ccc(Br)cc2)cc1	27.1	-5.1	3.0	2.3	105.6	-1.0	0.5	99.8	Aptamer quench 1=9.3;FAM quench PS1=102.0
CCCCOCCCNc1ncnc2c1[nH]c1ccccc12	35.3	0.8	53.0*	-4.1	103.8	1.7	-8.2	99.0
COc1cc(/C=N/Nc2ccc(C(=O)O)cc2)ccc1O	2.2	0.6	41.0*	-6.0	88.2	-3.0	25.7	90.2
O=C(COC(=O)c1ccc(O)cc1)c1ccc2c(c1)OCCO2	.	.	.	.	100.3	.	.	.
Cc1cccc(CCNC(=O)CCS(=O)(=O)c2ccc(Br)cc2)c1	5.0	4.3	1.0	17.8*	105.7	2.1	1.8	103.8	FAM quench PS1=101.0
CC(CS(=O)(=O)c1ccc2c(c1)NC(=O)CS2)C(=O)NCc1ccccc1Cl (stereo unspecified)	-0.9	.	99.0*	6.0	92.5	7.4	78.4*	94.5	Aptamer quench 1=-3.2;FAM quench PS1=97.0
CC(=O)Nc1ccc(S(=O)(=O)NC2CC(=O)N(c3ccc4c(c3)OCCO4)C2)cc1 (stereo unspecified)	-3.6	.	0.0	-2.7	99.8	-11.4	.	.
O=C(O)C1CCN(C(=O)c2ccc(Cl)cc2)CC1	0.7	1.5	0.0	7.5	.	3.4	.	.
COc1cc(C(O)P(=O)(OCCC(C)C)c2ccc(N(C)C)cc2)cc(OC)c1OC (stereo unspecified)	16.8	.	0.0	-0.8	114.1	-0.5	.	.
COC(=O)c1c(C)nc(C)c(C(=O)OC)c1-c1ccc(OC)c(OC)c1	3.1	-11.0	54.0*	-1.0	86.3	-4.9	-3.8	99.5
Cc1ccccc1C(=O)N1CCC(C(=O)N(C)CC(=O)Nc2cccc(F)c2)CC1	-0.3	.	51.0*	-0.3	102.1	-4.1	.	.	GRK2 confirm 2=17.9;FAM quench SP=102.0
